PubChem BioAssay (NCI)
Compounds without any hit were thinned out: in the full panel of roughly 79,000, 15% have a hit. Activity calls are given as the source filed them. Cut-off read from the data, not from the text of the source: active = growth inhibition above about 70%; inactive = the rest. Where a SMILES comes first, the peptide text is derived from it. [ ]: non-standard residue; d: D form. The star is where a group is joined. ξ: configuration not given here. Cbz = O=C(OCc1ccccc1)*; Boc = CC(C)(C)OC(=O)*; ξK = NCCCCC(N)C(=O)O

How the values were obtained:
[1] = NCI Yeast Anticancer Drug Screen. Data for the rad50 strain (AID 155);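 note: 0% = growth of vehicle-only cultures of the same strain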; conditions: S. cerevisiae rad50 strain growth inhibition; at 50.0 µM; active compounds read high
In short: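 Compounds were tested on a yeast strain with an engineered DNA damage repair alteration; the reported value is growth inhibition normalised to vehicle treatment.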

[2] = NCI Yeast Anticancer Drug Screen. Data for the mec2-1 strain (AID 157); conditions: S. cerevisiae mec2-1 strain, at 50.0 µM, active compounds read high
In short: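 Readout is yeast growth inhibition, normalised to vehicle-treated controls, in the mec2-1 strain exposed to compound.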

[3] = NCI Yeast Anticancer Drug Screen. Data for the sgs1 mgt1 strain (AID 161);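 note: 0% = growth of cultures given vehicle only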; conditions: S. cerevisiae sgs1 mgt1 strain, at 50.0 µM, active compounds read high
In short: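 Compounds are added to genetically altered yeast, and growth is compared with cultures given vehicle alone to give percent inhibition.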

[4] = NCI Yeast Anticancer Drug Screen. Data for the cln2 rad14 strain (AID 165);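 note: 0% = growth equal to vehicle treated cultures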; conditions: S. cerevisiae cln2 rad14 strain, at 50.0 µM, active compounds read high
In short: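 Relative to vehicle controls, growth inhibition of compound-treated cln2 rad14 yeast was recorded.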

[5] = NCI Yeast Anticancer Drug Screen. Data for the bub3 strain (AID 167); conditions: S. cerevisiae bub3 mutant strain, at 50.0 µM, active compounds read high
In short: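 Growth of a checkpoint-deficient yeast mutant is measured after compound exposure. Values represent inhibition relative to vehicle.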

[6] = NCI Yeast Anticancer Drug Screen. Data for the mlh1 rad18 strain (AID 175); conditions: S. cerevisiae mlh1 rad18 strain growth inhibition; at 50.0 µM; active compounds read high
In short: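 Test agents were incubated with a yeast strain of defined genotype (DNA damage repair defect). Inhibition of growth was derived by comparison with vehicle-exposed cultures.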

Measured: growth inhibition

O=c1cc(CC(O)(c2ccccc2)c2ccccc2)cc[nH]1
inactive: [1] 16.1% | [2] 3.8% | [3] -4.65% | [4] -10.8% | [5] -0.35% | [6] -1%

CCOC(=O)SC1=NC(C)=CC(C)(C)S1
inactive: [1] 2.4% | [2] 6.55% | [3] 18.6% | [4] -10.9% | [5] -3.7% | [6] -4.7%

C/C(=C\c1ccccc1)c1ccccc1
inactive: [1] -47.8% | [2] 1.9% | [3] -3.75% | [4] -30.4% | [5] 2.1% | [6] 8.45%

COc1cc2cc[n+]3c(C)c4ccc(OC)c(OC)c4cc3c2cc1OC (tested in a mixture with another compound)
inactive: [1] -4.15% | [2] 17.2% | [3] -5.3% | [4] -10.8% | [5] -3.55% | [6] 6.65%

CSC(SC)=C1CCCC(=C(SC)SC)C1=O
inactive: [1] -6.95% | [2] -9.3% | [3] -9.55% | [4] 6.95% | [5] -0.45% | [6] -8.9%

Nc1ccc(C(=O)O)cc1[N+](=O)[O-]
inactive: [1] -0.85% | [2] -4.65% | [3] -3.7% | [4] -14.6% | [5] 2.15% | [6] -1.5%

CSCCC(NC(=O)C(CC(C)C)NC(=O)CNC(=O)OC(C)(C)C)C(=O)N(C)C (stereo not drawn) (Boc-Gly-Leu-Met-NMe2; configuration not given here)
inactive: [1] 6.6% | [2] -5.15% | [3] -3.9% | [4] -2.8% | [5] -0.1% | [6] -3%

CSCSCC(CO)NC(=O)/C=C\c1ccccc1 (stereo unspecified)
inactive: [1] -0.7% | [2] -4.05% | [3] 7.15% | [4] -21.7% | [5] 4% | [6] 3.5%

COc1ccc(-c2cc(=O)c3cccc(CC(=O)O)c3o2)cc1
inactive: [1] 8.2% | [2] 11.7% | [3] -0.3% | [4] 31.1% | [5] 2.05% | [6] 18.4%

c1cncc(-c2c3ccccc3cc3ccccc23)c1
inactive: [1] 22.3% | [2] -16% | [3] 2.8% | [4] -8.5% | [5] 4.8% | [6] 5.1%

C=CCSC(C)=O
inactive: [1] -3.4% | [2] -0.05% | [3] 13.9% | [4] 7.6% | [5] -7.8% | [6] -6.8%

CC(N)c1ccc(OCCOc2ccc(C(C)(C)CC(C)(C)C)cc2)cc1 (stereo unspecified)
active: [1] 98.9% | [2] 99% | [4] 97.7% | [5] 98.9% | [6] 99%
inactive: [3] 42.7%

CC1(C)CC(=O)C(C(CCC2CCCCC2=O)C2C(=O)CC(C)(C)CC2=O)C(=O)C1 (stereo unspecified)
inactive: [1] 38.5% | [2] 7.95% | [3] 10% | [4] 1.95% | [5] 9.35% | [6] 19.6%

OC1CNc2c(ccc3ccccc23)C1 (stereo unspecified)
inactive: [1] 10.7% | [2] -26.4% | [3] -13.4% | [4] -17% | [5] -38% | [6] -6.25%

Cc1ccc2nc(C)ccc2c1
inactive: [1] -38.2% | [2] -23.2% | [3] -2.7% | [4] -16.1% | [5] -0.2% | [6] -3.4%

O=c1[nH]nc(Sc2ccccc2)c(=O)[nH]1
inactive: [1] -11.8% | [2] -3.4% | [3] -12.6% | [4] -10.4% | [5] -11.4% | [6] -14.9%

CSc1nnc(SCc2nn3c(=O)cc(C)nc3s2)s1
inactive: [1] -7.9% | [2] -0.85% | [3] 0.4% | [4] 10% | [5] 5.55% | [6] 10.6%

N#Cc1c(N)nc2c3c1NC(=O)C(C(N)=O)C3c1ccccc1O2 (stereo unspecified)
inactive: [1] 6.1% | [2] -3.15% | [3] 5.95% | [4] 2% | [5] -2.6% | [6] -22.4%

Cc1cc2oc(C)c(S(=O)(=O)NC(=O)Nc3ccc(Cl)cc3)c(=O)c2c(=O)o1
inactive: [1] -2.85% | [2] -0.45% | [3] -2.5% | [4] 3.55% | [5] 12.2% | [6] -2.8%

O=C(NCCCCC[N+](CCCCCNC(=O)c1ccccc1)(CCCCCNC(=O)c1ccccc1)CCCCCNC(=O)c1ccccc1)c1ccccc1
inactive: [1] 3.65% | [2] 10.4% | [3] -15.2% | [4] -2.2% | [5] -1.65% | [6] -7.85%

CC(C)NC(=O)/C=C/C(=O)O
inactive: [1] -16.1% | [2] -20.4% | [3] -41.2% | [4] -7.4% | [5] -11.2% | [6] -9.1%

COc1ccc(C2C3=C(CCCC3=O)OC3=C2C(=O)CCC3)cc1
inactive: [1] -6.85% | [2] 1.4% | [3] -16.2% | [4] -17.2% | [5] 9.65% | [6] 12.7%

NCCCCC(NC(=O)OCc1ccccc1)C(=O)NCC(N)=O (stereo unspecified) (Cbz-[ξK]-Gly-NH2)
inactive: [1] 10.1% | [2] 8.5% | [3] 5% | [4] 4.05% | [5] 16.1% | [6] -30.2%

COc1ccc(-n2c(N)c(C#N)c(C#N)c2-c2ccco2)cc1
inactive: [1] 6.7% | [2] 9% | [3] -9.3% | [4] -20.1% | [5] -25.4% | [6] -39%

CN=C(NC)c1ccc(Cl)c(Cl)c1
inactive: [1] 8.1% | [2] -5.4% | [3] -0.9% | [4] -31.2% | [5] 10.9% | [6] 11.8%

CCC(=O)Cc1ccc(OC)c(OC)c1
inactive: [1] -0.3% | [2] -3.5% | [3] 19.6% | [4] 7.3% | [5] 9.35% | [6] 2.5%

COc1ccc(N)c(C(O)CCNC(C)=O)c1 (stereo unspecified)
inactive: [1] -20.1% | [2] -23.2% | [3] -25.9% | [4] -7.5% | [5] -43.5% | [6] -38.8%

NNC(=O)CC(=O)Nc1ccc(S(=O)(=O)c2ccc(NC(=O)CC(=O)NN)cc2)cc1
inactive: [1] 16.6% | [2] 12.7% | [3] 18.6% | [4] 30.1% | [5] 25.4% | [6] -1%

O=S(=O)(O)SCCNCCCCc1ccccc1
inactive: [1] -11.2% | [2] -3% | [3] 2.3% | [4] -5.35% | [5] -6.4% | [6] -22.8%

Cc1cccc(C)c1NN
inactive: [1] 23.2% | [2] -4.15% | [3] 11.8% | [4] -12.7% | [5] -11.5% | [6] 24.2%

CCC(O)(c1ccccc1)C(OC)c1ccccc1 (stereo unspecified)
inactive: [1] 15.3% | [2] 5.35% | [3] 14.5% | [4] 7.25% | [5] -0.35% | [6] 21.1%

O=S1(=O)CCCC1C(O)c1ccccc1 (stereo unspecified)
inactive: [1] 13.8% | [2] -5.75% | [3] -8.85% | [4] -60.2% | [5] 1.55% | [6] -15.1%

CCNC(=O)N(Cc1ccccc1)Cc1ccccc1
inactive: [1] 7.55% | [2] 8.65% | [3] 6.05% | [4] 13.3% | [5] 23.5% | [6] -20.6%

O=C(O)c1ccoc1-c1ccccc1
inactive: [1] 12.7% | [2] -6.05% | [3] 10.7% | [4] -26.9% | [5] -7.55% | [6] 22.2%

CCCCN(CCCC)CC(O)c1cc(-c2ccc(C(F)(F)F)cc2)nc(-c2ccc(C(F)(F)F)cc2)c1 (stereo unspecified)
inactive: [1] 25% | [2] 2.45% | [3] 2.2% | [4] -24.2% | [5] -33.8%
active: [6] 82.3%

CC1CC(C)NC(C)C1 (stereo unspecified)
inactive: [1] -17.1% | [2] -25.6% | [3] -50% | [4] 3.15% | [5] -10.9% | [6] -7.6%

CC(=O)Nc1cccc(Cl)c1
inactive: [1] -2.25% | [2] -24.5% | [3] -0.2% | [4] -4.8% | [5] -1.45% | [6] 6.5%

CN(C)c1ccc(N=C2C=CC(=C(C#N)C#N)c3ccccc32)cc1
inactive: [1] -24% | [2] -6.05% | [3] -14.2% | [4] -34% | [5] -20.9% | [6] -50%

CC1=CN(c2ccccc2)S2=C1c1sc3c(c1N2c1ccc(Br)cc1)CCCC3 (stereo unspecified)
inactive: [1] 0.9% | [2] -21.9% | [3] -27.5% | [4] 14.4% | [5] 3.15% | [6] -52.2%

CCOC(=O)CN(C=O)C(C)c1ccccc1 (stereo unspecified)
inactive: [1] 13.1% | [2] 18.4% | [3] 4.4% | [4] 3.7% | [5] 33.6% | [6] 20.9%

CC(=O)O[C@H]1CC[C@@]2(C)C(=CC[C@H]3[C@@H]4CC[C@H](c5cc(C(F)(F)F)n(C(C)=O)n5)[C@@]4(C)CC[C@@H]32)C1
inactive: [1] 11.3% | [2] -6.7% | [3] -40.6% | [4] 2.55% | [5] -19.6% | [6] 12.4%
